This note sets out measurements from PubChem BioAssay (NCI).

Structures are written as SMILES. The panel holds about 83,000 compounds, 20% with a hit somewhere; the sample as a whole holds those more often.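 Note: values are percent growth. 100 is the growth of untreated cells, values between 100 and 0 indicate rising inhibition; between -100 and 0 indicates cell death.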 Unmarked numbers belong to inactive results. The source made the active and inactive calls. The calls were made as follows: active = growth percent below 10; inactive = the rest.

Some test systems named below: NCI-H23 lung; NCI-H226 lung; NCI-H322M lung; HOP-62 NSCLC; NCI-H460 lung; HOP-92 NSCLC; NCI-H522 lung; A549/ATCC NSCLC; 786-0 renal; COLO 205 colon.
What all share (assay): NCI-60 one-dose screen, 48 h (100 = growth as untreated, 0 = no growth, -100 = all killed)
Holding throughout (conditions): 10 µM unless noted

Consider `CC(C)N1CCN(Cc2ccc3c(NNC(=O)c4ccccc4)nc4cc(F)ccc4n23)CC1`, for which the growth in the test with NCI-H23 lung is 28.6%; in the test on NCI-H226 lung, 14.5%; in the test with NCI-H322M lung it was 29.3%; with HOP-62 NSCLC, 24.9%; in the test on NCI-H460 lung, 3.96% (active); in the test with HOP-92 NSCLC, 49%. Further, the growth with NCI-H522 lung is 22.8%; with A549/ATCC NSCLC, 16.2%; with 786-0 renal, 34.2%; in the test with COLO 205 colon, 17.1%.

Consider `COc1ccc(/C=C2\COc3ccc(O)cc3C2=O)c(OC)c1OC`, for which the growth with NCI-H23 lung was 89.5%; in the test with NCI-H226 lung it was 99%; with NCI-H322M lung, 95.8%; with HOP-62 NSCLC, 80.9%; in the test on NCI-H460 lung it was 84.8%; with HOP-92 NSCLC, 102%. In addition, the growth in the test on NCI-H522 lung is 55.6%; in the test on A549/ATCC NSCLC, 92.4%; in the test with 786-0 renal, 87.7%; in the test with COLO 205 colon it was 102%.

With `C=CCn1c(SCC(=O)Nc2ccc(C(=O)/C=C/c3ccc(Cl)cc3)cc2)nnc1-c1cc(-c2ccc(S(N)(=O)=O)cc2)nc2ccccc12`, the growth in the test with NCI-H23 lung was 99.3%; in the test with NCI-H226 lung, 89.6%; with NCI-H322M lung, 99.7%; with HOP-62 NSCLC, 91.8%; in the test with NCI-H460 lung it was 103%; in the test on HOP-92 NSCLC it was 91.4%. Besides, the growth in the test with NCI-H522 lung was 98.3%; in the test on A549/ATCC NSCLC it was 92.6%; in the test with 786-0 renal, 83.1%; in the test with COLO 205 colon, 103%.

`Cc1ccccc1NC(=O)c1sc2nc(C)c(C(=O)/C=C/c3ccccc3)cc2c1N`: the growth is 43.3% in the test on NCI-H23 lung; 26.2% in the test with NCI-H226 lung; 55.5% with NCI-H322M lung; 9.21% (active) in the test on HOP-62 NSCLC; 0.299% (active) with NCI-H460 lung; 37% with HOP-92 NSCLC. The growth is 17.9% with NCI-H522 lung, 14.3% in the test on A549/ATCC NSCLC, -16.9% (active) with 786-0 renal and 64.1% in the test on COLO 205 colon.

Take `CCCNC(=O)Oc1ccc(/C(=C(/C)Cc2ccc(OC)cc2)c2ccc(OCCCN(C)C)cc2)cc1`: the growth in the test on NCI-H23 lung was 82.4%; with NCI-H226 lung, 94.7%; in the test on NCI-H322M lung, 88.3%; in the test with HOP-62 NSCLC, 101%; in the test on NCI-H460 lung it was 73.3%; with HOP-92 NSCLC, 51.7%. The growth in the test on NCI-H522 lung is 78.5%; with A549/ATCC NSCLC, 77.6%; with 786-0 renal, 92%; with COLO 205 colon it was 71.6%.

Regarding `O=S(=O)(Nc1ccc(Cl)cc1)c1ccc(-c2cnc(C3CC3)o2)cc1`, the growth with NCI-H23 lung is 34.5%; in the test on NCI-H226 lung it was 61.4%; with NCI-H322M lung it was 44%; in the test on HOP-62 NSCLC, 28.8%; with NCI-H460 lung it was 9.01% (active); in the test on HOP-92 NSCLC it was 41%. Moreover, the growth with NCI-H522 lung was 11.4%; with A549/ATCC NSCLC, 40.4%; with 786-0 renal, 41.1%; in the test with COLO 205 colon, 9.01% (active).

`CO[C@H]1/C=C(/C)CCC[C@H](C)[C@H](O)[C@@H](C)C(=O)C(C)(C)[C@@H](O)CC(=O)O[C@@H]1/C(C)=C/c1csc(C)n1`: the growth in the test on NCI-H23 lung was 34.7%; in the test with NCI-H226 lung, 50.3%; with NCI-H322M lung it was 12.8%; in the test with HOP-62 NSCLC, 29.4%; with NCI-H460 lung, 6.16% (active); with HOP-92 NSCLC, 66.6%. Further, the growth in the test on NCI-H522 lung is -29.1% (active); in the test with A549/ATCC NSCLC, 17.5%; in the test on 786-0 renal, 57.1%; with COLO 205 colon, -53% (active).

As to `NC(=O)CCC(C(=O)O)N1C(=O)c2ccc(O)cc2C1=O` (stereo not given), the growth is 118% in the test with NCI-H23 lung; 107% with NCI-H226 lung; 112% in the test on NCI-H322M lung; 113% in the test with HOP-62 NSCLC; 109% in the test with NCI-H460 lung; 93.2% in the test with HOP-92 NSCLC. Also, the growth is 102% with NCI-H522 lung, 122% with A549/ATCC NSCLC, 111% in the test on 786-0 renal and 119% in the test on COLO 205 colon.

For `O=C(O)/C(=C\c1ccc(Cl)cc1)c1ccc(Cl)cc1`, the growth is 90.8% in the test on NCI-H23 lung; 99.1% with NCI-H226 lung; 92.2% in the test with NCI-H322M lung; 104% in the test on HOP-62 NSCLC; 97.5% in the test with NCI-H460 lung; 67.7% in the test with HOP-92 NSCLC. Further, the growth was 81.9% in the test with NCI-H522 lung, 88.5% with A549/ATCC NSCLC, 90.3% in the test on 786-0 renal and 117% with COLO 205 colon.

For `C=C1C(=O)O[C@H]2[C@H]1CC/C(COC(=O)NCc1cc[nH]c1)=C\CC[C@@]1(C)O[C@@H]21`, the growth is 85.8% in the test on NCI-H23 lung; 68.5% with NCI-H226 lung; 89.5% with NCI-H322M lung; 87.3% in the test on HOP-62 NSCLC; 68.5% in the test with NCI-H460 lung; 37.2% with HOP-92 NSCLC. The growth in the test on NCI-H522 lung is -8.14% (active); in the test on A549/ATCC NSCLC, 86.7%; with 786-0 renal, 49.5%; with COLO 205 colon, 31.2%.
